In PubChem BioAssay (NCI):
About 83,000 compounds went through this panel and 20% of them were active in at least one assay; those are over-represented in the sample as a whole.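 Negative percent growth values reflect cell death: -40 means 40% of the cells present at the start died, and -100 means all died.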 The source made the active and inactive calls. Rule for the calls: active = growth percent below 10; inactive = the rest.

What was measured:
Experiment in all cases: NCI-60 one-dose screen, 48 h (100 = growth as untreated, 0 = no growth, -100 = all killed)
Settings in all cases: 10 µM unless noted
[1] = tested on: EKVX NSCLC
[2] = tested on: SN12C renal
[3] = tested on: UO-31 renal
[4] = tested on: TK-10 renal
[5] = tested on: ACHN renal
[6] = tested on: CAKI-1 renal
[7] = tested on: A498 renal
[8] = tested on: CCRF-CEM leukemia
[9] = tested on: MOLT-4 leukemia

Measured: growth

O=C(Nc1ccccn1)[C@H](O)[C@@H](O)C(=O)N1CCOCC1
inactive: [1] 109% | [2] 97.3% | [3] 104% | [4] 96.2% | [5] 112% | [6] 105% | [7] 108% | [8] 98.6% | [9] 105%

Cc1ccc(NC(=O)C(Cl)Cl)cc1
inactive: [1] 109% | [2] 98.9% | [3] 83% | [4] 94.3% | [5] 100% | [6] 103% | [7] 80.9% | [8] 100% | [9] 14.2%

CNC(=O)c1cc(Oc2ccc3nc(Nc4cc(Cl)cc(Cl)c4)ccc3c2)ccn1
inactive: [1] 53.1% | [2] 78.9% | [3] 58.9% | [4] 74.3% | [5] 62.6% | [6] 84.1% | [7] 35.2% | [8] 81.1% | [9] 33.7%

CCN(CC)S(=O)(=O)c1ccc(O)c(NC(=O)c2[nH]c(C)c(C(C)=O)c2CCc2ccc(Cl)cc2)c1
inactive: [1] 78% | [2] 43% | [3] 23.5% | [4] 53.9% | [5] 36.2% | [6] 56.8% | [7] 26% | [8] 62% | [9] 28.3%

CS(=O)(=O)c1ccc(-c2[nH]c3ccc(F)cc3c2/C=N/O)cc1
inactive: [1] 98.4% | [2] 99.1% | [3] 82.5% | [4] 99.4% | [5] 97% | [6] 81.4% | [7] 99.2% | [8] 92.9% | [9] 92.9%

O=C1C2=C(CCN(Cc3ccccc3)C2)N2CCN=C2N1Cc1ccc(F)cc1F
inactive: [1] 30.2% | [2] 28.8% | [3] 32.5% | [4] 44.8% | [5] 35.6% | [6] 32.9% | [7] 14.6% | [8] 56.7% | [9] 74.1%

Cc1ccc(Nc2ccc(Nc3ccc(C)cc3S(=O)(=O)O)c3c2C(=O)c2ccccc2C3=O)c(S(=O)(=O)O)c1
inactive: [1] 91.5% | [2] 98.5% | [3] 78.4% | [4] 98.3% | [7] 119% | [8] 95.6% | [9] 116%

CN1CCN(CCCOc2ccc3nc(Nc4cc(Cl)cc(Cl)c4)ccc3c2)CC1
active: [1] -21.5% | [2] -17.7% | [3] -87.6% | [4] -79.7% | [5] -98.8% | [6] -32.6% | [7] -18.6% | [8] -52.5% | [9] -67.8%

CCCCN1CCN(c2ccc3nc(-c4ccc5nc(-c6cc(OC)c(OC)c(OC)c6)[nH]c5c4)[nH]c3c2)CC1
inactive: [1] 106% | [2] 80.2% | [3] 79.8% | [4] 131% | [5] 86.8% | [6] 87.9% | [8] 25.1% | [9] 47%

CN1CCN(c2ccc(Nc3ncc(Cl)c(NC[C@@H]4CCCO4)n3)cc2)CC1
active: [5] 1.78% | [7] -25%
inactive: [1] 39% | [2] 28.2% | [4] 23.6% | [6] 26.6% | [8] 28% | [9] 16.8%

Cc1nc(Nc2ccccn2)sc1C(=O)/C=C/c1ccc(Br)cc1
inactive: [1] 60.4% | [2] 78.8% | [3] 49.7% | [4] 127% | [5] 75.2% | [6] 53.4% | [8] 31.1% | [9] 80%

CN(C)c1ccc(/C=C2\C=C(c3ccccc3)N(CCc3ccccc3)C2=O)cc1
inactive: [1] 46.9% | [2] 89.8% | [4] 88.7% | [5] 57.6% | [6] 76.9% | [8] 102% | [9] 86.5%

Cc1nn(-c2ccccc2)c2c1C(c1ccc([N+](=O)[O-])cc1)C(C#N)=C(N)O2 (stereo not drawn)
inactive: [1] 115% | [2] 101% | [3] 70.4% | [4] 141% | [5] 108% | [6] 115% | [7] 111% | [8] 90.3% | [9] 101%

C=C1c2c(C)nn(-c3ccc(NC(C)=O)cc3)c2N(C)C23CC1C1(C)c4c(C)nn(-c5ccc(NC(C)=O)cc5)c4N(C)C(C)(CC12)C3 (stereo not drawn)
inactive: [1] 24.9% | [2] 45.6% | [3] 24.2% | [4] 37.3% | [5] 19.4% | [6] 32.8%
active: [8] 8.28%

CN(C)c1ccc2cc(-c3ccccc3F)c(N)nc2c1
inactive: [1] 31.1% | [2] 54.9% | [3] 34% | [4] 34.6% | [5] 41.2% | [6] 37.5% | [8] 45.7% | [9] 35.1%

Cc1nc(Nc2ccc(NC(=S)Nc3ccccc3)cc2)nc2nc(SCc3ccccc3)[nH]c(=O)c12
inactive: [1] 99.2% | [2] 93.6% | [3] 86% | [4] 199% | [5] 107% | [7] 102% | [8] 92.3% | [9] 87.4%
